Data: PMC5700166

The sequences below were run against T1, GST-Nv-NF-kB (Ser allele) (Nematostella vectensis, UniProt A7UNT2 2-411) (assay: protein-binding microarray (PBM); PBM: ~300 nM protein, 6 mM HEPES pH 7.8, 80 mM KCl, 0.5 mM EDTA, 0.5 mM EGTA, 6% glycerol, 35 ng/ul poly-dIdC, 1% milk, 1 h, room temperature; Ap Aiptasia and Nv Nematostella (sea anemones) / Co Capsaspora / Aq Amphimedon (sponge) / Dm Drosophila / Hu human; RHD is the Rel homology domain; high values mean tight binding). Settings: dsDNA, one strand shown.
T1 sequence: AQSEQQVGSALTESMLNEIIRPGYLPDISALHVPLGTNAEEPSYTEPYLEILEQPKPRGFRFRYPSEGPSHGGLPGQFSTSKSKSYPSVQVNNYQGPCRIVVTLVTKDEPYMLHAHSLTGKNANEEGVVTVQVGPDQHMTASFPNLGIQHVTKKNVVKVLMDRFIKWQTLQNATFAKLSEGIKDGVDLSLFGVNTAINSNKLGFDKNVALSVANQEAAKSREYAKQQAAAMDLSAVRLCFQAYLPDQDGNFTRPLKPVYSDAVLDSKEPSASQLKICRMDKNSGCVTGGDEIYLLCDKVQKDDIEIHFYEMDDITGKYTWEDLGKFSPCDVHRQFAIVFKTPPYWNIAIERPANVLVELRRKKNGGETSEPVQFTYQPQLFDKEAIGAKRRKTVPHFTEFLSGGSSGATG

Row | Sequence | binding signal [z-score]
1 | CCGATTAACATCAGAAACTCCCATGATGTTAATCGGGTCTTGATTCGCTTGACGCTGCTG | 2.93
2 | CCGATTAACATCAGGGACTTCCATGATGTTAATCGGGTCTTGATTCGCTTGACGCTGCTG | 5.01
3 | CCGATTAACATCAGGAAAGCACCTGATGTTAATCGGGTCTTGATTCGCTTGACGCTGCTG | 2.69
4 | CCGATTAACATCAAGGAAGTCCCTGATGTTAATCGGGTCTTGATTCGCTTGACGCTGCTG | 5.82
5 | CCGATTAACATCAGGGAAGGCCCTGATGTTAATCGGGTCTTGATTCGCTTGACGCTGCTG | 1.93
6 | CCGATTAACATCAGGAGAGCCCCTGATGTTAATCGGGTCTTGATTCGCTTGACGCTGCTG | 1.67
7 | CCGATTAACATCAAGGGACTTTCTGATGTTAATCGGGTCTTGATTCGCTTGACGCTGCTG | 8.36
8 | CCGATTAACATCAGGGAGGCCCCTGATGTTAATCGGGTCTTGATTCGCTTGACGCTGCTG | 1.37
9 | CCGATTAACATCAGGGACTTCACTGATGTTAATCGGGTCTTGATTCGCTTGACGCTGCTG | 4.08
10 | CCGATTAACATCAAAGAAGTCCCTGATGTTAATCGGGTCTTGATTCGCTTGACGCTGCTG | 6.97
11 | CCGATTAACATCAAAAAGCCCCTTGATGTTAATCGGGTCTTGATTCGCTTGACGCTGCTG | 7.49
12 | CCGATTAACATCAGGAAAGTCCCTGATGTTAATCGGGTCTTGATTCGCTTGACGCTGCTG | 8.2
13 | CCGATTAACATCACGGGATTACCTGATGTTAATCGGGTCTTGATTCGCTTGACGCTGCTG | 2.51
14 | CCGATTAACATCAGGGTTTCACCTGATGTTAATCGGGTCTTGATTCGCTTGACGCTGCTG | 1.23
15 | CCGATTAACATCAGAAAAATACCTGATGTTAATCGGGTCTTGATTCGCTTGACGCTGCTG | 3.74
16 | CCGATTAACATCACGGTAATTCCTGATGTTAATCGGGTCTTGATTCGCTTGACGCTGCTG | 2.65
17 | CCGATTAACATCAGGGACATCCCTGATGTTAATCGGGTCTTGATTCGCTTGACGCTGCTG | 4.22
18 | CCGATTAACATCACGGGATTTCGTGATGTTAATCGGGTCTTGATTCGCTTGACGCTGCTG | 1.43
19 | CCGATTAACATCAGGCAAGCCCCTGATGTTAATCGGGTCTTGATTCGCTTGACGCTGCTG | 1.38
20 | CCGATTAACATCAGGGATTGCCCTGATGTTAATCGGGTCTTGATTCGCTTGACGCTGCTG | 1.87
21 | CCGATTAACATCAGGGAGTTCACTGATGTTAATCGGGTCTTGATTCGCTTGACGCTGCTG | 1.78
22 | CCGATTAACATCAGGAAATCACCTGATGTTAATCGGGTCTTGATTCGCTTGACGCTGCTG | 3.89
23 | CCGATTAACATCAGGGTTTTTAGTGATGTTAATCGGGTCTTGATTCGCTTGACGCTGCTG | 2.09
24 | CCGATTAACATCAGGGGCTTCACTGATGTTAATCGGGTCTTGATTCGCTTGACGCTGCTG | 2.69
25 | CCGATTAACATCAGGAAGCCCCATGATGTTAATCGGGTCTTGATTCGCTTGACGCTGCTG | 2.15
26 | CCGATTAACATCAGGAAATTACCTGATGTTAATCGGGTCTTGATTCGCTTGACGCTGCTG | 5.26
27 | CCGATTAACATCAAGGGAACCCCTGATGTTAATCGGGTCTTGATTCGCTTGACGCTGCTG | 1.95
28 | CCGATTAACATCAGAGAAGCCCCTGATGTTAATCGGGTCTTGATTCGCTTGACGCTGCTG | 4.05
29 | CCGATTAACATCAGGAGAGTCCCTGATGTTAATCGGGTCTTGATTCGCTTGACGCTGCTG | 3.96
30 | CCGATTAACATCAGGGAGGTACCTGATGTTAATCGGGTCTTGATTCGCTTGACGCTGCTG | 2.93
